Hits are enriched below; roughly 1.6% of the tested compounds scored in any of these assays.
KCNQ2 inh: blocks the rat KCNQ2 potassium channel; O88943; 310,000 tested, 1.1% active; AID 2156; CHO-K1 KCNQ2, FluxOR thallium flux, 20 min; stronger effect = lower value; B-score at 10 µM;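 active means fluorescence ratio B-score at most minus 3 library SDs, with starting brightness B-score within 2 library SDs, cut at about -5.5 in these data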
KCNQ2 enhance: enhances the rat KCNQ2 potassium channel. O88943. 310,000 tested, 0.54% active. CHO-K1 KCNQ2, FluxOR thallium flux fluorescence; stronger effect = higher value. B-score at 10 µM;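 active means fluorescence ratio B-score at least 3 SD of library B-scores, with initial fluorescence B-score within 3 of them, cut at about 5.3 in these data; same plate scores as AID 2156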;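 further: B-score of peak minus minimum over baseline fluorescence ratio after K+ and Tl+ stimulus; positive B-score means potentiation of KCNQ2 with more thallium influx and brighter signal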
Kir21 confirm: confirmation of mouse Kir2.1 potassium channel inhibitors. 2,300 tested, 41% active. shares compounds with KCNQ2 enhance. Kir2.1-expressing cells, FluxOR thallium flux fluorescence; stronger effect = lower value. Tl flux remaining, % of negative control (stronger effect = lower value), % at 10 µM;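 active means Primary-screen hit whose thallium flux fell at least 3 control SD below untreated wells in both duplicates, with normal baseline fluorescence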;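 further: 0% = blank wells without stimulus and 100% = stimulated no-compound controls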
HEK293 ctr: alters thallium flux in parental HEK293 cells, Kir2.1 counter-screen | 2,300 tested, 19% active | shares compounds with KCNQ2 enhance | FluxOR thallium flux fluorescence; 0% = unstimulated blank wells | AID 2105 | FluxOR signal as % of negative control (100 = no effect), % at 10 µM;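 active means dye signal at least 3 control SD above or below untreated wells in both duplicates, raw fluorescence within 3, either direction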;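 further: percent is based on the flux ratio of peak minus minimum fluorescence over baseline F0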
CHO-K1 Tl ctr: alters thallium flux in parental CHO-K1 cells, KCNQ2 counter-screen; FluxOR thallium flux fluorescence; zero = vehicle mean+3SD, 100% = vehicle-minus-blank window; 1,200 tested, 43% active; activity increase over 3SD of controls, % at 10 µM; shares compounds with KCNQ2 enhance;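 active means signal rise of at least 3 SD above the untreated control mean, in both duplicate wells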;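 further: counter screen of KCNQ2 potentiator hits so any rise reflects channel-independent effects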
KCNQ1 pot spec: human KCNQ1 counter-target activity of KCNQ2 potentiators; CHO KCNQ1 stable, FluxOR thallium flux fluorescence; beyond 3SD, as % of vehicle-control signal; 1,200 tested, 28% active; shares compounds with KCNQ2 enhance; activation over 3SD threshold, % at 10 µM;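 active means fluorescence ratio rise of at least 3 SD of vehicle wells above their mean, in both replicate wells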;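 further: 0% = vehicle mean plus 3 SD and 100% = vehicle minus unstimulated blank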
KCNQ2 pot confirm: rat KCNQ2 channel potentiator confirmation; 1,200 tested, 68% active; potentiation, less the hit threshold, % at 10 µM; CHO-KCNQ2 cells, FluxOR thallium flux fluorescence; shares compounds with KCNQ2 enhance;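 active means fluorescence ratio rising 3 SD or more over the vehicle control mean in both replicates, plus primary screen hit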;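 further: peak minus minimum thallium fluorescence divided by baseline after K/Tl stimulus; 0% = vehicle mean plus 3 SD and 100% = vehicle minus unstimulated blank difference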
Kir21 spec: selectivity of KCNQ2 potentiators: effect on mouse Kir2.1 | activity over 3SD threshold, % at 10 µM | HEK293 Kir2.1, FluxOR thallium flux fluorescence | AID 2345 | shares compounds with KCNQ2 enhance | 1,200 tested, 2% active;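 active means fluorescence ratio rise of at least 3 SD above the vehicle-control mean, seen in both replicates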;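 further: 0% = vehicle mean plus 3 SD and 100% = vehicle minus no-stimulus blank window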
KCNQ2 W236L pot: potentiates the retigabine-insensitive rat KCNQ2 W236L mutant channel; shares compounds with KCNQ2 enhance; CHO KCNQ2-W236L, automated patch clamp current; 940 tested, 10% active; current increase over 3SD of negative controls (%), stronger effect = higher value, % at 25 µM;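 active means current increase at least 3 SD of the untreated controls above them in both duplicate recordings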
* hit, by the source's call; i = inactive; . = not tested or not shown.

SMILES	KCNQ2 inh	KCNQ2 enhance	Kir21 confirm	HEK293 ctr	others
CCOC(=O)c1cnc2c(OC)cccc2c1Oc1ccccc1	i	.	48%*	i
CC(=O)c1ccc(C(=O)N2CCCC(CNC(=O)c3ccccc3Cl)C2)cc1 (stereo not given)	i	.	.	.
CC(C)Oc1ccc(S(=O)(=O)N2CCOCC2)cc1NC(=O)C1=COCCO1	i	0.61	.	.
CCCCn1c(NC(=S)Nc2ccccc2)nc2ccccc21	i	2.6	.	.
O=C(N/N=C/c1ccc([N+](=O)[O-])o1)c1sc2ccccc2c1Cl	i	5.5*	i	i	CHO-K1 Tl ctr=7.0*;KCNQ1 pot spec=-24;KCNQ2 pot confirm=-15;Kir21 spec=-35
Cc1ccccc1C(=O)Nc1cccc(C(=O)N/N=C/c2cc(Cl)cc([N+](=O)[O-])c2O)c1	i	1.1	.	.
COC(=O)C1=C(C)N(Cc2ccccc2)C(=NCc2ccccc2)N[C@H]1c1cccc(F)c1	i	.	19%*	i
CC(C)(C)NS(=O)(=O)c1ccc(CCC(=O)NCc2ccccn2)cc1	i	0.45	.	.
Oc1c(Br)cc(Br)cc1CNc1cccc2cccnc12	i	8.8*	i	i	CHO-K1 Tl ctr=2.2*;KCNQ1 pot spec=-26;KCNQ2 pot confirm=-20;Kir21 spec=-26
Cc1ccc(CNC(=O)NC2CCCCC2)cc1	i	5.1	.	.
CC(c1ccccc1)n1cnc2ccccc2c1=O (stereo not given)	i	0.02	.	.
COc1cccc(CN(C(=O)c2cccs2)C2CCS(=O)(=O)C2)c1 (stereo not given)	i	.	.	.
COc1cccc(-c2nnc(NC(C)=O)o2)c1	i	0.28	.	.
O=C1OCCC1Sc1nc2ccccc2c(=O)n1-c1ccc(F)cc1 (stereo not given)	i	.	.	.
CC(C)(C)OC(=O)N1CCC[C@H]1c1nnc(SCc2ccc(Cl)cc2)o1	i	.	52%*	68%*
CC1CCN(C(=O)COC(=O)CCCN2C(=O)c3cccc4cccc(c34)C2=O)CC1	i	0.52	.	.
O=C(CSc1nnnn1-c1cccc2c1CCCC2)NC1CCCC1	i	.	.	.
Oc1ccc(Br)cc1Cn1nnc2ccccc21	i	0.23	.	.
CCOC(=O)CNC(=O)c1ccc(Br)s1	i	.	.	.
COc1cc(CNC2CCCC2)cc(Cl)c1OCc1ccc(F)cc1	i	.	.	.
CC1=NN(C(=O)c2c(Br)cnn2C)C(O)(C(F)(F)F)C1 (stereo not given)	i	14*	i	i	CHO-K1 Tl ctr=-17;KCNQ1 pot spec=-6;KCNQ2 pot confirm=-13;Kir21 spec=-32
Cc1ccc(S(=O)(=O)NCC(C)n2nc(C)cc2C)cc1 (stereo not given)	i	2.7	.	.
COc1ccc(NC(=O)c2ccccc2NC(=O)c2ccccc2)cc1	i	0.15	.	.
COc1ccc(-c2csc3nc[nH]c(=O)c23)cc1OC	i	1.1	.	.
CCn1c(C)cc(O)c(C(=O)Nc2cccc(Cl)c2)c1=O	i	1.6	.	.
SMILES	KCNQ2 inh	KCNQ2 enhance	Kir21 confirm	HEK293 ctr	others
COc1ccc(C(CCN(Cc2ccc(OC)c(OC)c2)C(C)=O)C(C)C)cc1 (stereo not given)	i	.	.	.
Cc1ccc(S(=O)(=O)N(Cc2cccc(F)c2)C(=O)N2CCN(C)CC2)cc1	i	0.87	.	.
Oc1ccc(Br)cc1/C=N/n1c(C2CCCCC2)n[nH]c1=S	i	7.4*	i	i	CHO-K1 Tl ctr=70*;KCNQ1 pot spec=-12;KCNQ2 pot confirm=-16;Kir21 spec=-19
C=CCOc1ccc(CNc2ccc(NC(=O)CCC)cc2)cc1OCC	i	1.7	.	.
Cn1c(-c2ccc(F)cc2)cnc1NCc1ccc(F)cc1	i	.	38%*	i
Cc1ccc(S(=O)(=O)N(C)CC(=O)Nc2nnc(CC(C)C)s2)cc1	i	1.8	.	.
